Sampled rows, rich in hits. Any-hit rate of the full collection: about 1.7%.
Imprint erasure = inducers of genomic imprint erasure in mouse ES cells; Potency, µM (titrated, usually from 60.7 µM), most hits filed as activators; actives 0.02% (n = 110,000); AID 1948; mouse ES Peg3-LacZ reporter, beta-gal luminescence, 40 h
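Imprint erasure is scored as LacZ activity from the silenced maternal Peg3 allele in feeder-free female ES cells cultured 40 h with LIF. Luminescence is normalized to in-plate negative controls and fitted to the Hill equation.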
IkB signaling = suppresses IkB signaling in ABC-DLBCL reporter cells | actives 0.04% (n = 110,000) | Potency, µM (top dose mostly 57.1 µM) | AID 445 | ABC-DLBCL IkBa-CBG/CBR dual luciferase ratio, 4 h; response scale: scaled: untreated 0%, proteasome inhibitor 100%; active means well fitted curve in the direction sought with a large enough effect in the signal ratio, not every such curve was filed as active; inconclusive means small, poorly fitted or top-dose-only effect, or a change in a side signal; the % refers to the signal ratio;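 further: the direction sought is a rising ratio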
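Curves were fitted separately to fusion (green), unfused (red) and ratio luminescence, then classed by r2, magnitude and activity. Cells: OCI-Ly3, 4 h compound plus doxycycline at 37C; 10 uM MG-132 defined full response.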
p53ts 32C kill = p53ts cell cytotoxicity, permissive temperature; actives 0.93% (n = 130,000); Potency, µM (titrated, usually from 46.1 µM), usual class: cytotoxic; H1299-p53A138V at 32C, ATP luminescence viability, 24 h; further: nearly all actives have a fitted effect of over 55% in size
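Viability by ATPlite luminescence after 24 h compound treatment (up to 46 uM) at the permissive 32C. Cells are H1299 carrying p53 A138V. Scale runs from DMSO basal to 100 uM tamoxifen as full kill; AC50 from Hill fits.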
p53ts 39C kill = kills p53ts cells at the nonpermissive temperature; H1299-p53A138V viability at 39C, ATP luminescence, 24 h; Potency, µM (titrated, usually from 46.1 µM), usual class: cytotoxic; actives 1.5% (n = 130,000); further: nearly all actives have a fitted effect of over 55% in size
A number is an active result; . = inactive; ? = inconclusive; / = not tested or not shown; [ ] = remark or other dose. Unless noted, the call rests on the fitted dose curve; in most records, active means well fitted curve in the direction sought with a large enough effect; inconclusive means small, poorly fitted or top-dose-only effect, or another doubt; inactive means no such curve, though single readings can be large; an effect the other way counts as inactive or inconclusive.

SMILES	Imprint erasure	IkB signaling	p53ts 32C kill	p53ts 39C kill
O=C(CCS(=O)(=O)c1nc(-c2cccs2)cc(C(F)(F)F)n1)Nc1cc(Br)ccc1O	.[10.9 µM]	?	?	7.9µM
Cc1nc2cnc(N3CCOCC3)nc2n(CCc2ccccc2)c1=O	.	.[11.4 µM]	.	.
COc1ccc(-c2cnn(-c3ccccc3)c2N)cc1OC	.	?	.	.
CCN(CC)S(=O)(=O)c1cc(C(=O)Nc2ccccc2C(=O)O)ccc1OC	.	.	13µM	?
COc1cc(NC(=O)c2cc3ccccn3n2)cc(OC)c1OC	.[10.9 µM]	.	.	.
Cc1c(-c2ccc(O)cc2)nn(-c2ccc(O)cc2)c1-c1ccc(OCCN2CCCCC2)cc1	.	?	?	31.6µM
C[C@@H]1CC[C@]2(C(=O)O)CC[C@]3(C)C(=CCC4[C@@]5(C)C[C@@H](O)[C@H](O)[C@@](C)(CO)C5[C@H](O)C[C@]43C)C2[C@H]1C (some centres not stated)	.	/	/	/
CON(C)C(=O)c1nnc2c3ccccc3n(S(=O)(=O)c3ccc(C)cc3)c2n1	/	/	.[9.22 µM]	.[9.22 µM]
NC(=O)C1=CN(C2OC(COP(=O)(O)OP(=O)(O)OC[C@H]3O[C@@H](n4cnc5c(N)ncnc54)[C@H](OP(=O)(O)O)[C@H]3O)C(O)C2O)C=CC1 (some centres not stated)	.	/	/	/
N/C(=N\O)c1cn([C@@H]2O[C@@H](CO)[C@H](O)[C@@H]2O)c2ncnc(NO)c12	.[10.9 µM]	.[11.4 µM]	2µM	1µM
CN(Cc1ccco1)c1cc(-c2ccc3c(c2)OCO3)ncn1	.	.[11.4 µM]	?	?
Cc1ccc(-c2nc3n(n2)C(c2ccccc2C)C=C(c2ccc(Cl)cc2)N3)cc1 (configuration not stated)	.[10.9 µM]	?	.	.
O=C(Cc1ccc(F)cc1)NCCc1csc(-c2ccc(C(F)(F)F)cc2)n1	.[10.9 µM]	.	.	20µM
Fc1ccc([C@@H]2CCNC[C@H]2COc2ccc3c(c2)OCO3)cc1	.	/	?	13µM
Cc1ccccc1-c1ncnn1-c1sc2c(c1C#N)CCCCC2	.[10.9 µM]	?	?	13µM
FC(F)(F)c1ccccc1-c1nccc(-n2ccnc2)n1	.	.[11.4 µM]	.	.
COc1ccc(-c2nc3cnc(N4CCNCC4)nc3n(Cc3cccc(OC)c3)c2=O)cc1	/	.[11.4 µM]	.	?
Cc1ccc(OCCCSc2nc(-c3ccc(C(C)(C)C)cc3)nc3cc(=O)[nH]n23)cc1C	.[10.9 µM]	.	?	20µM
CCN1C(C(=O)c2ccccc2)=C(OC(=O)c2ccccc2OC)c2ccccc2S1(=O)=O	.[10.9 µM]	?	?	10µM
CC(=O)c1ccc(NC(=O)COC(=O)c2ccccc2N=Nc2ccc(N(C)C)cc2)cc1	/	/	.	?
CC[C@@H]1OC(=O)[C@@H](C)[C@H](O[C@@H]2C[C@@](C)(OC)[C@@H](O)[C@H](C)O2)[C@H](C)[C@H](O[C@@H]2O[C@@H](C)C[C@@H](N(C)C)[C@H]2O)[C@@](C)(O)C[C@H](C)C(=O)[C@@H](C)[C@H](O)[C@@]1(C)O	/	.[11.4 µM]	/	/
O=c1c(-c2cccs2)nc2cnc(N3CCOCC3)nc2n1Cc1cccs1	?	.[11.4 µM]	.	.
CCCCS(=O)(=O)/C=C\C=C/S(=O)(=O)CCCC	.	?	20µM	?
CCCCc1ccc(-c2ccc(C)cc2O)nc1	.	.	13µM	?
CCc1nnc(NC(=O)CSc2nc3c(cc2C#N)CCC3)s1	.	.	2µM	2µM
SMILES	Imprint erasure	IkB signaling	p53ts 32C kill	p53ts 39C kill
COCCn1c(=O)c(CCc2ccccc2)nc2cnc(N3CCOCC3)nc21	3.98µM	.[11.4 µM]	.	.
CCC1(C)CC(=O)c2c(ccc3oc(C(=O)NCc4ccccc4)c(C)c23)O1 (configuration not stated)	.[10.9 µM]	?	.	.
Cn1c(SCc2nc3ccccc3c(=O)[nH]2)nnc1-c1ccco1	.	.	.	.
CCOc1ccc(-c2cc(C(=O)NCCc3ccc(C)cc3)c3ccccc3n2)cc1	.[10.9 µM]	.	.	16µM
CC(=O)Nc1ccc2nc(-c3ccccn3)[nH]c2c1	.	.	4µM	6.3µM
CCCS(=O)(=O)NCCc1csc(-c2cccnc2)n1	.	.	.	.
CCC(=O)NC(c1ccccc1OC)c1ccc2cccnc2c1O (configuration not stated)	/	/	.	.
CCCOc1ccc(-c2nnc(-c3ccco3)o2)cc1	.	.	13µM	?
CC(C)C[C@H](NC(=O)[C@@H](NC(=O)N[C@@H](Cc1ccccc1)C(=O)O)[C@H]1CCN=C(N)N1)C(=O)N[C@H](C=O)Cc1ccccc1	/	.[11.4 µM]	/	/
CCCOc1ccc(-c2nc3ccccc3c(=O)o2)cc1	.[10.9 µM]	.	10µM	5µM
CCc1ccc(C(=O)c2cn(CC(=O)Nc3ccc4c(c3)OCO4)c3ccc(CC)cc3c2=O)cc1	.[10.9 µM]	.	?	12.6µM
CCN1CCN(CCC(=O)Nc2ccccc2OC)CC1	.	.	.	.
c1cnc(N2CCN(c3ncnc4c3oc3ccccc34)CC2)nc1	.	.	.	.
CCOc1ccc(-c2cc(C(=O)NCCCN3CCN(CC)CC3)c3ccccc3n2)cc1	.	.	13µM	13µM
CCN(Cc1ccccc1)S(=O)(=O)c1cc(C(=O)NCC2CCCCC2)ccc1OC	/	/	/	.
CNc1ncnc2c1ncn2[C@H]1C[C@@H](OP(=O)(O)O)[C@H](COP(=O)(O)O)O1	/	.	.	.
CCc1ccc(C2=CC(c3c(F)cccc3Cl)n3c(nc4ccccc43)N2)cc1 (configuration not stated)	.[10.9 µM]	.	?	?
COc1cccc(CNc2cc(C)nc3nc(-c4ccc(C)cc4)nn23)c1	.[10.9 µM]	?	?	7.9µM
CC(C)c1c(O)ccc2c1CCC1[C@@](C)(CO)CCC[C@@]21C (some centres not stated)	.	/	.	.
CCN(CC)CCCC(C)n1c(-c2ccccc2)nc2c(NC3CCCCC3)nc(C)nc21 (configuration not stated)	.	/	?	?
Cc1ccc(-n2ncc3c(NCCO)ncnc32)cc1Cl	.[10.9 µM]	?	.	16µM
Cc1ccc(NC(=O)Nc2cccc(C)n2)cc1	.[10.9 µM]	.	12.6µM	15.8µM
CCS(=O)(=O)c1ncc(Cl)c(C(=O)NCc2ccccc2)n1	.[10.9 µM]	?	?	13µM
O=c1cc(-c2ccc(O)c(O)c2)oc2ccccc12	.	/	.	.
CC(C)CNC(=O)NC1C(NC(=O)NCC(C)C)N(C)C(=O)N1C (configuration not stated)	.	?	5.01µM	6.31µM
SMILES	Imprint erasure	IkB signaling	p53ts 32C kill	p53ts 39C kill
COc1ccc2nc(NCc3ccccc3)[nH]c2c1	.	.	?	?
CCCN1CCN(CCCNC(=O)c2ccc3c(c2)sc2nc(-c4ccc(OCC)cc4)cn23)CC1	.[10.9 µM]	?	?	13µM
O=C1c2ccccc2C(=O)c2c1ccc(N1C(=O)c3ccccc3C1=O)c2-c1c(N2C(=O)c3ccccc3C2=O)ccc2c1C(=O)c1ccccc1C2=O	/	.[11.4 µM]	/	/
CCCCN(CCCC)S(=O)(=O)c1ccc(C(=O)Nc2nnc(CSC)o2)cc1	.	.	.	16µM
Cc1ccc(C(=O)Nc2cccc(C(=O)O)c2)cc1S(=O)(=O)N1CCCC1	.[10.9 µM]	.	13µM	6.3µM
Cc1ccc(NC(=O)Cn2c(=O)n(CC(=O)NCCc3ccccc3)c(=O)c3ccccc32)cc1C	.[10.9 µM]	?	.	10µM
COc1ncc2nc(-c3ccc(F)cc3)c(=O)n(-c3ccccc3)c2n1	?	.[11.4 µM]	.	.
[O-]/[N+](=N\O)c1ccccc1	.	.	.[1.84 µM]	.

Assay outcomes from PubChem.
